Outcome and AC50 data for seven molecules are collected here from PubChem BioAssay (EPA / NIEHS).

Molecules are shown by their SMILES. Records with an inconclusive call do not appear. Calls of active or inactive are those of the source. Rule for the calls, unless noted: active = hit-call score of the fitted dose curve at least 0.9, where 1 is the maximum; inactive = score below 0.9.

A short description of assay [1]: ACEA_ER_80hr: ACEA Biosciences xCELLigence Real-Time Cell Analysis on Estrogen Receptor Agonism for Proliferation (AID 2282667; active = hit-call score of the fitted dose curve at least 0.9, where 1 is the maximum). To be noted: T47D proliferation, impedance (xCELLigence), 80 h. The essentials: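 Real-time electrical impedance tracked growth of the human breast line T47D, with the 80 h post-dosing value used. Dosing spanned eight 1:4 steps down from a 100 uM final top concentration, run in duplicate.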

A short description of assay [2]: ATG_CRE_CIS: Attagene CIS-FACTORIAL HepG2 Assay for human cAMP Responsive Element (CRE) binding protein 3 (AID 2282926). To be noted: HepG2 CRE cis-reporter, Attagene multiplexed mRNA; actives raise or lower the signal. The gist of the method:
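Assay format: transient reporter transfection of HepG2, 24 h treatment, total RNA isolation with DNase I step. Reporter abundance read by fluorescence after PCR and capillary separation; DMSO-normalised gain or loss fitting.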

The target of assay [3] is CCAAT/enhancer-binding protein beta (Homo sapiens) (UniProt P17676). The assay can be described thus: ATG_C_EBP_CIS: Attagene CIS-FACTORIAL HepG2 Assay for human CCAAT/Enhancer Binding Protein (C/EBP) beta (AID 2282927). Conditions: HepG2 Attagene cis-factorial transcription factor reporter; actives raise or lower the signal. The essentials: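 HepG2, transient MRTU transfection, 24 h treatment. RT-PCR plus CE fluorescence; DMSO negative control, bidirectional fit.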

Assay [4] is described as follows: ATG_CMV_CIS: Attagene CIS-FACTORIAL HepG2 Assay for human CMV (Internal Marker) (AID 2282928).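 Note: endpoint acts as a background internal control marker rather than a target.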 Conditions: HepG2 CMV promoter reporter, transcription factor profiling; actives raise or lower the signal. The gist of the method:
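Reporter transcripts from transfected HepG2 cells are isolated after 24 h of chemical dosing, reverse-transcribed and amplified. Fragments labeled with 6-FAM are cut with HpaI and quantified by capillary electrophoresis; DMSO defines baseline.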

A short description of assay [5]: ATG_DR4_LXR_CIS: Attagene CIS-FACTORIAL HepG2 Assay for human Liver X Receptor (LXR), DR4 submotif (AID 2282929). To be noted: HepG2 Attagene DR4 cis-reporter, mRNA transcription; actives raise or lower the signal. The essentials:
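Fluorescence intensity of labelled reporter cDNA fragments, separated by capillary electrophoresis, gives the signal. HepG2 cells bearing cis-regulated reporter constructs were treated 24 h; activity fitted bidirectionally relative to DMSO negative control.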

Assay [6] has as its target Aryl hydrocarbon receptor (Homo sapiens) (UniProt P35869). The assay can be described thus: ATG_Ahr_CIS: Attagene CIS-FACTORIAL HepG2 Assay for human Aryl Hydrocarbon Receptor (Ahr) (AID 2282930). To be noted: HepG2 AhR cis-factorial reporter transcription; actives raise or lower the signal. The gist of the method:
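Endogenous factor activity is tracked through cis-promoter reporter units transfected into HepG2 cells. Transcript levels at 24 h are read by fluorescent RT-PCR and capillary electrophoresis, with activity in either direction scored relative to DMSO.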

Assay [7] can be described thus: ATG_AP_1_CIS: Attagene CIS-FACTORIAL HepG2 Assay for human Activator Protein 1 (AP-1) (AID 2282931). Conditions: HepG2 Attagene cis-factorial AP-1 reporter mRNA; actives raise or lower the signal. The essentials: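 Multiplexed HepG2 reporter assay, 24 h dosing. mRNA induction detected by RT-PCR plus capillary electrophoresis. Activity fitted in both directions against DMSO.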

Assay [8] in a line: ATG_AP_2_CIS: Attagene CIS-FACTORIAL HepG2 Assay for human Activator Protein 2 (AP-2) (AID 2282932). Conditions: HepG2 AP-2 cis-reporter, Attagene transcription factor profiling; actives raise or lower the signal. The essentials:
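Read-out: fluorescent reporter mRNA via RT-PCR and capillary electrophoresis, 24 h post-dose in transiently transfected HepG2. Endogenous factors drive cis-promoter reporters; gain or loss of signal fitted bidirectionally against DMSO.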

Assay [9] can be described thus: ATG_BRE_CIS: Attagene CIS-FACTORIAL HepG2 Assay for human Bone Morphogenetic Protein (BMP) Response Element (BRE) (AID 2282933). To be noted: HepG2 BMP response element reporter, Attagene transcription factor profiling; actives raise or lower the signal. The gist of the method:
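Endogenous transcription factor activity at a BMP response element was monitored in transfected HepG2 cells 24 h after dosing. Fluorescent RT-PCR products were resolved by capillary electrophoresis, and activity was fitted in both directions versus DMSO.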

For assay [10], the target named is Retinoic acid receptor alpha (Homo sapiens) (UniProt P10276). The assay can be described thus: ATG_DR5_RAR_CIS: Attagene CIS-FACTORIAL HepG2 Assay for human Retinoic Acid Receptor Alpha (RARE), DR5 submotif (AID 2282934).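 For AC50: reporter responds to endogenous RAR alpha beta and gamma in HepG2 not RARA alone.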 Conditions: HepG2 Attagene cis-factorial RARE DR5 reporter, mRNA; actives raise or lower the signal. The essentials:
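After 24 h of chemical exposure, transiently transfected HepG2 cells were lysed for total RNA; the DR5-regulated reporter transcript was quantified via RT-PCR and capillary electrophoresis, with activity fitted bidirectionally against DMSO.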

The target in assay [11] is Transcription factor E2F1 (Homo sapiens) (UniProt Q01094). The assay can be described thus: ATG_E2F_CIS: Attagene CIS-FACTORIAL HepG2 Assay for human E2F Transcription Factor 1 (AID 2282935). To be noted: HepG2 Attagene cis-reporter, E2F reporter RNA transcripts; actives raise or lower the signal. The essentials: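 Transient MRTU transfection of HepG2; 24 h compound exposure; RNA → oligo(dT) RT → PCR → FAM label → HpaI cut → CE fluorescence. Gain/loss of signal fit against DMSO.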

The nature of assay [12]: ATG_E_Box_CIS: Attagene CIS-FACTORIAL HepG2 Assay for human Enhancer Box (E-box) (AID 2282936). To be noted: HepG2 E-box cis-reporter transcription, actives raise or lower the signal. The essentials:
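Transiently transfected HepG2, endogenous TF-driven reporters, 24 h dosing. Readout: RT-PCR plus capillary electrophoresis of fluorescent reporter fragments. Gain or loss of signal fitted bidirectionally against DMSO baseline.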

Assay [13] is described as follows: ATG_M_61_CIS: Attagene CIS-FACTORIAL HepG2 Assay for M61 Transcription Factor (Internal Marker) (AID 2282937). To be noted: HepG2 Attagene CIS-FACTORIAL M61 internal marker reporter; actives raise or lower the signal. The gist of the method:
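Endogenous transcription factor activity in HepG2 is read through transiently transfected cis-element reporter units. After 24 h dosing, RNA undergoes reverse transcription, PCR and primer extension with 6-FAM before capillary electrophoresis; DMSO-referenced bidirectional fit.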

Assay [14] is described as follows: ATG_EGR_CIS: Attagene CIS-FACTORIAL HepG2 Assay for human Early Growth Response 1 (EGR1) (AID 2282938). Conditions: HepG2 Attagene CIS-FACTORIAL EGR reporter mRNA; actives raise or lower the signal. The essentials: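 Activity is taken as induction or loss of reporter mRNA versus DMSO, fitted bidirectionally. Transcripts from cis-regulated reporter units in transiently transfected HepG2 were measured after 24 h by RT-PCR with capillary electrophoresis.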

The nature of assay [15]: ATG_M_19_CIS: Attagene CIS-FACTORIAL HepG2 Assay for M19 Transcription Factor (Internal Marker) (AID 2282939). To be noted: HepG2 Attagene CIS-FACTORIAL M19 internal marker reporter; actives raise or lower the signal. The essentials: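 Background-control endpoint from a multiplexed HepG2 reporter panel. Cells carrying cis-regulated reporter constructs are treated 24 h, then reporter transcripts are amplified, fluorescently labelled and sized by capillary electrophoresis. DMSO defines baseline.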

Assay [16] can be described thus: ATG_Ets_CIS: Attagene CIS-FACTORIAL HepG2 Assay for human Erythroblast Transformation Specific (ETS) (AID 2282941). To be noted: HepG2 ETS cis-reporter transcription, actives raise or lower the signal. The essentials:
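Bidirectional fit versus DMSO of reporter mRNA signal, detected by RT-PCR and capillary electrophoresis in HepG2 cells transiently transfected with cis-element reporters and dosed 24 h.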

In assay [17] the target is Hepatocyte nuclear factor 3-beta (Homo sapiens) (UniProt Q9Y261). Kind of assay: ATG_FoxA2_CIS: Attagene CIS-FACTORIAL HepG2 Assay for human Forkhead box A2 (FOXA2) (AID 2282942). Conditions: HepG2 cis-reporter transcription factor activity, 24 h; actives raise or lower the signal. The gist of the method: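 Reporter transcript induction is measured by fluorescence after capillary electrophoresis of RT-PCR products from HepG2 cells exposed 24 h. Cis-regulated reporter units report endogenous factor activity; curves fitted both directions against DMSO.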

Assay [18] is described as follows: ATG_FoxO_CIS: Attagene CIS-FACTORIAL HepG2 Assay for human Forkhead box O (FoxO) (AID 2282943). To be noted: HepG2 Attagene cis-reporter, FoxO element, mRNA; actives raise or lower the signal. The essentials:
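Transfected HepG2 reporter cells exposed to test chemical for 24 h; reporter RNA measured by reverse transcription, PCR and fluorescent capillary electrophoresis; curves fitted for increases and decreases against DMSO.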

Assay [19] can be described thus: ATG_GATA_CIS: Attagene CIS-FACTORIAL HepG2 Assay for human GATA Binding Protein (AID 2282944). Conditions: HepG2 GATA cis-element reporter, Attagene multiplex mRNA; actives raise or lower the signal. The essentials: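 Endogenous transcription factor activity was captured through cis-promoter-driven reporters in transfected HepG2 cells. After 24 h exposure, reporter transcripts were quantified by RT-PCR with fluorescent capillary electrophoresis, and responses fitted both directions against DMSO.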

Assay [20] is described as follows: ATG_ERE_CIS: Attagene CIS-FACTORIAL HepG2 Assay for Estrogen Response Element (ERE) (AID 2282940). Conditions: HepG2 ERE cis-reporter, Attagene RNA transcript; actives raise or lower the signal. The gist of the method: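 Cells used were human hepatoma HepG2, transfected with multiple reporter transcription units under cis-regulatory promoters. Reporter mRNA, read 24 h post-dosing via fluorescent RT-PCR products on capillary electrophoresis, was fitted bidirectionally relative to DMSO.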

Sequence of Aryl hydrocarbon receptor (Homo sapiens) (P35869 whole entry, looked up): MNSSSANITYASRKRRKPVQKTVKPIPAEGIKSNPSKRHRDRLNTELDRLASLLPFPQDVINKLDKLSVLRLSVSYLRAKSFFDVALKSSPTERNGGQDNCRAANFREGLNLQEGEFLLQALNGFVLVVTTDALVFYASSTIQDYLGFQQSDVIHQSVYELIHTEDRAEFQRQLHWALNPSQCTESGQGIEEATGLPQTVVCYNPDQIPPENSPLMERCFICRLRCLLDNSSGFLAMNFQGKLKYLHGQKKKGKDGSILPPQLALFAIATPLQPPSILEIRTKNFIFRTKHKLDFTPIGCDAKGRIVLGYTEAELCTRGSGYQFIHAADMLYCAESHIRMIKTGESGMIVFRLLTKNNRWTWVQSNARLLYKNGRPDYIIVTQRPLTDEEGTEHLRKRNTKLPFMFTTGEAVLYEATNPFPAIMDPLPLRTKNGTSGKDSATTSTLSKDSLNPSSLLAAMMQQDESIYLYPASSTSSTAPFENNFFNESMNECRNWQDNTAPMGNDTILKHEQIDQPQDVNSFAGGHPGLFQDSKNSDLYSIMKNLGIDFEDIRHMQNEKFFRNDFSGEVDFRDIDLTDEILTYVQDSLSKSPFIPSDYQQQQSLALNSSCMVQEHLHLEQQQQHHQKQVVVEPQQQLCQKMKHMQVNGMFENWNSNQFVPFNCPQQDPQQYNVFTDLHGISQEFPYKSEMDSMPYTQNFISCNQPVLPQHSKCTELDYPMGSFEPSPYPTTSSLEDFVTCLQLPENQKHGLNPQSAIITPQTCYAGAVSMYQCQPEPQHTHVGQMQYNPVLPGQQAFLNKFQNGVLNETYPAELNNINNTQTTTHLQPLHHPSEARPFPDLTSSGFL
Sequence of Transcription factor E2F1 (Homo sapiens) (Q01094 whole entry, looked up): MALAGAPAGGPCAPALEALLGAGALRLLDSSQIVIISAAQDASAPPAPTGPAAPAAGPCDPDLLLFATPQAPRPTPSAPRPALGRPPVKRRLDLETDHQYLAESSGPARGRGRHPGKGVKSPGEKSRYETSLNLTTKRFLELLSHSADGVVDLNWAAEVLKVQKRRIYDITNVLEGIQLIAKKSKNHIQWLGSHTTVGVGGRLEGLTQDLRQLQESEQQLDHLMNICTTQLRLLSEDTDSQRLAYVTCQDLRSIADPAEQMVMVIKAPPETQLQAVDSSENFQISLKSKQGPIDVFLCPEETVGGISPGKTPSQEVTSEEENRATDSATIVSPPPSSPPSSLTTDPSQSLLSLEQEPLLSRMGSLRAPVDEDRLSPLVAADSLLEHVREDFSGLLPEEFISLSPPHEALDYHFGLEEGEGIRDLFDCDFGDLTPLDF
Sequence of Hepatocyte nuclear factor 3-beta (Homo sapiens) (Q9Y261 whole entry, looked up): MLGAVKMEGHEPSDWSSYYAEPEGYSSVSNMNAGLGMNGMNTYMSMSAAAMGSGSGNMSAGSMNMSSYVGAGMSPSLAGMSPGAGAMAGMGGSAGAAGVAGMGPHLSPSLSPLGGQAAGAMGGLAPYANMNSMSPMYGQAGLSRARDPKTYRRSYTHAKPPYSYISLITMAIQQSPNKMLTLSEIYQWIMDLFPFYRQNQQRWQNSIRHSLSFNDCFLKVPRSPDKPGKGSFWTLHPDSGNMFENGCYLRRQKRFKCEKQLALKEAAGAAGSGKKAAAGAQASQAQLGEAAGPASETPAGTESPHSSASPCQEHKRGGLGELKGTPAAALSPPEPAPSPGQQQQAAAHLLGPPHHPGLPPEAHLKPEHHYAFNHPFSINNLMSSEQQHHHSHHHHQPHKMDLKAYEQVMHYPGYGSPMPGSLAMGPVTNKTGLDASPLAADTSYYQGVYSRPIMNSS
Sequence of Retinoic acid receptor alpha (Homo sapiens) (P10276 whole entry, looked up): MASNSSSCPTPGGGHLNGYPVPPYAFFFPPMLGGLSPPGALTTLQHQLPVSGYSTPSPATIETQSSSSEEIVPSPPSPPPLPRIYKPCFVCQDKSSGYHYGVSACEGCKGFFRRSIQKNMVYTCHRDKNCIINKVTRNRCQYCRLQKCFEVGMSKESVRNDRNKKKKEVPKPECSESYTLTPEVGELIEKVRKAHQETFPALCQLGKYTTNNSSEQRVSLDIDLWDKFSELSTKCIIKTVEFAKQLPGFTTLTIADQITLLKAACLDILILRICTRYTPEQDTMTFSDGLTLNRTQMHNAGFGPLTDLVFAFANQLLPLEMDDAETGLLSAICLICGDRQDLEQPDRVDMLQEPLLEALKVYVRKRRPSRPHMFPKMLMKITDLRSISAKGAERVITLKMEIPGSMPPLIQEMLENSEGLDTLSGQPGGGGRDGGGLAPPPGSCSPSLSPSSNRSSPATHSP
Sequence of CCAAT/enhancer-binding protein beta (Homo sapiens) (P17676 whole entry, looked up): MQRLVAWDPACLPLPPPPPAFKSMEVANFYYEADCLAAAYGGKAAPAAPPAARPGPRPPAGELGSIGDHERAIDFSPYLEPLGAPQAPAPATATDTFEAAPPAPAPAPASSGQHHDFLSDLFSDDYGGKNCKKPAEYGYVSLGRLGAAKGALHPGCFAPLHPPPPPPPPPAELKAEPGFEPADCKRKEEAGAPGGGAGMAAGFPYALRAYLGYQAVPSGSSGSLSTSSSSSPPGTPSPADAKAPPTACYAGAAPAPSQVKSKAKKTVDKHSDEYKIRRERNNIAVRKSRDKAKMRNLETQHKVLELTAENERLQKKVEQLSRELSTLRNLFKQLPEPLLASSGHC

Take `CC/C=C\C/C=C\C/C=C\CCCCCCCC(=O)OC`: the outcome in assay [1], in assay [2], in assay [3], in assay [4], in [11] and in assay [13] was inactive. In addition, the outcome in assay [14], in [15], in assay [16], in [17] and in assay [19] was inactive. In addition, the AC50 – broadly, the midpoint of the concentration-response curve, whichever way the signal moves – is 71.1 µM (active) in [5]; 47.6 µM (active) in assay [6]; 70.6 µM (active) in [7]; 100 µM (active) in assay [8]; 167 µM (active) in assay [9]; 100 µM (active) in assay [10]. In addition, the results for the concentration at half-maximal activity (AC50) in assay [12] and in [18] were 134 µM (active) and 158 µM (active), respectively.
As to `C=CC(=O)NCOCCCC`, the call in [1], in assay [2], in assay [3], in assay [4], in assay [5] and in assay [6] was inactive. The outcome in assay [7], in assay [8], in assay [9], in assay [10], in assay [11] and in assay [12] was inactive. Besides, the call in assay [13], in [14], in assay [15], in assay [20], in assay [17] and in assay [18] was inactive. Besides, the result in [19] was inactive.
Take `COC(C=C(C)CCC=C(C)C)OC`: the outcome in [1], in assay [2], in assay [3], in assay [4], in assay [5] and in assay [6] was inactive. Further, the molecule was classed as inactive in [8], in assay [9], in assay [10], in [11], in assay [12] and in assay [13]. The result in [14], in [15], in [20], in [16], in assay [17] and in assay [19] was inactive. Further, in [7], the AC50 was 146 µM (active).
For `CC(=O)c1ccc(S(=O)(=O)NC(=O)NC2CCCCC2)cc1`, the result in assay [1], in assay [2], in [3], in assay [4], in [5] and in [7] was inactive. In addition, the call in assay [8], in assay [9], in assay [10], in assay [11], in assay [12] and in [13] was inactive. For the same molecule, the result in [14], in assay [15], in assay [20], in [17], in [18] and in [19] was inactive. Also, the half-maximal activity concentration (AC50) in assay [6] is 100 µM (active).
For the molecule `Cc1ccc([N+](=O)[O-])cc1N`, the molecule was called inactive in assay [1], in assay [2], in [3], in assay [4], in assay [5] and in [7]. Besides, the result in assay [8], in assay [9], in assay [10], in assay [11], in [12] and in assay [13] was inactive. Moreover, the outcome in [14], in [15], in assay [16], in [17], in [18] and in assay [19] was inactive. In addition, in [6], the concentration at half-maximal activity (AC50) was 1.51 µM (active).
Take `CCC(C)C(=O)OCCc1ccccc1` (stereo not drawn): the AC50 in assay [1] was 1.68 µM (active). Besides, the call in assay [2], in [3], in assay [4], in [5], in assay [6] and in assay [7] was inactive. In addition, the result in assay [8], in [9], in assay [10], in [11], in assay [12] and in assay [13] was inactive. Besides, the molecule was classed as inactive in [14], in assay [15], in assay [16], in [17], in assay [18] and in [19].
Regarding `Oc1ccc(/C=C/c2cc(O)cc(O)c2)cc1`, the molecule was classed as inactive in assay [1], in [2], in assay [3], in [6], in assay [7] and in assay [8]. Moreover, the call in assay [9], in assay [10], in [11], in assay [12], in assay [13] and in assay [14] was inactive. Also, the call in [15], in [17], in [18] and in assay [19] was inactive. Also, the half-maximal activity concentration (AC50) in assay [4] is 22.7 µM (active); in assay [5], 100 µM (active); in assay [20], 6.81 µM (active).
